Among the data in PubChem BioAssay (NCI) are growth values, retold here.

This is part of a sample that, as a whole, favours compounds with a hit. Of some 83,000 tested, about 20% had one in any assay.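 How to read the values: 0–100, growth inhibition (40 = 60% inhibited); 0, no net growth; -100 to 0, cell death (-40 = 40% of starting cells died; -100 = all dead).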 A number with no mark means an inactive call. Calls of active or inactive are those of the source. The calls were made as follows: active = growth percent below 10; inactive = the rest.

Some test systems named below: NCI-H23 lung; NCI-H226 lung; NCI-H322M lung; HOP-62 NSCLC; NCI-H460 lung; HOP-92 NSCLC; NCI-H522 lung; A549/ATCC NSCLC; 786-0 renal; COLO 205 colon.
Experiment in all cases: NCI-60 one-dose screen, 48 h (100 = growth as untreated, 0 = no growth, -100 = all killed)
What all share (conditions): 10 µM unless noted

`CN(C)c1ccc(/C=N/Nc2nnc3n2N=C(c2ccc(Cl)cc2)CS3)cc1`: the growth in the assay with NCI-H23 lung was 102%; with NCI-H226 lung, 85%; with NCI-H322M lung, 102%; with HOP-62 NSCLC, 104%; in the assay with NCI-H460 lung it was 93.4%; in the assay on HOP-92 NSCLC it was 94.5%. In addition, the growth with NCI-H522 lung is 87.5%; in the assay with A549/ATCC NSCLC, 81.3%; in the assay on 786-0 renal, 88.1%; in the assay with COLO 205 colon, 105%.
Turning to `CC1CCN(Cc2ccc(NC(=O)c3cc4ccc5cccnc5c4[nH]3)cc2)CC1`, the growth with NCI-H23 lung was 25.2%; in the assay with NCI-H226 lung, 43%; in the assay on NCI-H322M lung, 49.2%; in the assay on HOP-62 NSCLC it was 26.2%; in the assay on NCI-H460 lung it was 8.35% (active); with HOP-92 NSCLC it was 63.7%. For the same molecule, the growth in the assay with NCI-H522 lung was 23%; with A549/ATCC NSCLC it was 25.7%; in the assay with 786-0 renal it was 36.8%; in the assay on COLO 205 colon it was -16.3% (active).
For `Cc1cc(-c2nnc(/C=C/c3ccc4c(c3)OCO4)o2)n[nH]1`, the growth was 77.7% in the assay on NCI-H23 lung; 95.2% in the assay with NCI-H226 lung; 66.5% in the assay on NCI-H322M lung; 78.5% with HOP-62 NSCLC; 84.3% in the assay on NCI-H460 lung; 80.7% with HOP-92 NSCLC. Also, the growth with NCI-H522 lung is 15.2%; with A549/ATCC NSCLC, 58.7%; in the assay with 786-0 renal, 97.2%; in the assay with COLO 205 colon it was 61.6%.
With `Oc1[nH]c2ccccc2c1/C=c1/ccc2c(c1)N=C(c1ccc(C(F)(F)F)cc1)N=2`, the growth with NCI-H23 lung is 67%; in the assay on NCI-H226 lung, 89.6%; in the assay on NCI-H322M lung, 76.8%; with HOP-62 NSCLC, 71.6%; in the assay on NCI-H460 lung it was 41.1%; with HOP-92 NSCLC, 57.4%. For the same molecule, the growth in the assay with NCI-H522 lung is 40.7%; in the assay with A549/ATCC NSCLC, 50%; with 786-0 renal it was 6.1% (active); in the assay with COLO 205 colon it was 78.8%.
With `COc1ccc(-n2nc(C(=O)NCC(=O)Nc3nc4cc(OC)ccc4s3)c3ccccc3c2=O)cc1`, the growth in the assay with NCI-H23 lung is 19.5%; with NCI-H226 lung, -11.1% (active); in the assay with NCI-H322M lung, 31.4%; in the assay on HOP-62 NSCLC it was -78.7% (active); in the assay on NCI-H460 lung it was 1.04% (active); in the assay with HOP-92 NSCLC it was -34.9% (active). In addition, the growth was -9.83% (active) in the assay on NCI-H522 lung, 0.477% (active) in the assay on A549/ATCC NSCLC, 20.4% in the assay on 786-0 renal and 32.7% in the assay on COLO 205 colon.
Consider `COc1cc(-c2n/c(=C\c3c(O)[nH]c4cc(Cl)ccc34)cc3c2=Nc2ccccc2-3)cc(OC)c1OC`, for which the growth in the assay with NCI-H23 lung was 45.2%; in the assay on NCI-H226 lung it was 89.9%; with NCI-H322M lung it was 62.3%; in the assay on HOP-62 NSCLC, 23.3%; in the assay on NCI-H460 lung it was 59.7%; with HOP-92 NSCLC it was 27.2%. Further, the growth in the assay with NCI-H522 lung was 54.6%; in the assay with A549/ATCC NSCLC, 59.5%; with 786-0 renal it was 34.5%; in the assay on COLO 205 colon it was 58.6%.
As to `COc1ccc(-c2[nH]nc(N)c2-c2cc(OC)c(OC)c(OC)c2)cc1`, the growth with NCI-H23 lung was 17.4%; in the assay with NCI-H226 lung, 68.3%; with NCI-H322M lung, 7.95% (active); in the assay on HOP-62 NSCLC, 22%; in the assay on NCI-H460 lung it was 7.6% (active); in the assay on HOP-92 NSCLC, 31.3%. Besides, the growth is -32% (active) in the assay on NCI-H522 lung, 19.3% in the assay with A549/ATCC NSCLC, 24% with 786-0 renal and -61.6% (active) in the assay with COLO 205 colon.
As for `CCCCNCC(O)c1cc(-c2ccc(C(F)(F)F)cc2)nc(-c2ccc(C(F)(F)F)cc2)c1` (stereo not given), the growth with NCI-H23 lung is -63.9% (active); in the assay on NCI-H226 lung, -76.2% (active); in the assay on NCI-H322M lung, -74.3% (active); in the assay with HOP-62 NSCLC it was -90.5% (active); with NCI-H460 lung, -76.7% (active); with HOP-92 NSCLC, -86% (active). Also, the growth is -79% (active) in the assay on NCI-H522 lung, -83.5% (active) in the assay with A549/ATCC NSCLC, -78.7% (active) with 786-0 renal and -87.2% (active) in the assay with COLO 205 colon.
Regarding `COc1cc2c(cc1OC)C(=O)C(Br)CC2` (stereo not given), the growth is 45.8% with NCI-H23 lung; 90.8% in the assay on NCI-H226 lung; 102% in the assay on NCI-H322M lung; 51% in the assay with HOP-62 NSCLC; 75% in the assay on NCI-H460 lung; 20.2% in the assay on HOP-92 NSCLC. Also, the growth with NCI-H522 lung is -17.3% (active); with A549/ATCC NSCLC it was 80.1%; with 786-0 renal it was 63.8%; in the assay with COLO 205 colon, 24.6%.
As for `CN1CCN(Cc2ccc(NC(=O)c3cncc(C#Cc4ncc5cnccn45)c3)cc2C(F)(F)F)CC1`, the growth in the assay on NCI-H23 lung was 34.3%; in the assay with NCI-H226 lung it was -7.4% (active); with NCI-H322M lung, 60.4%; in the assay on HOP-62 NSCLC, 33.7%; in the assay on NCI-H460 lung, 52.6%; in the assay on HOP-92 NSCLC, 11.2%. The growth in the assay on NCI-H522 lung is 58.3%; in the assay with A549/ATCC NSCLC it was 74.2%; with 786-0 renal, 71.5%; with COLO 205 colon it was 17%.
Take `NC(=S)N/N=C(/c1cccs1)C1CC1`: the growth is 101% with NCI-H23 lung; 90.5% in the assay on NCI-H226 lung; 93% with NCI-H322M lung; 91.8% with HOP-62 NSCLC; 106% in the assay on NCI-H460 lung; 107% in the assay with HOP-92 NSCLC. Moreover, the growth in the assay with NCI-H522 lung was 87.4%; in the assay with A549/ATCC NSCLC, 63.6%; in the assay with 786-0 renal, 105%; with COLO 205 colon, 105%.
Consider `Cc1nc2n[nH]c(N)c2nc1C`, for which the growth was 102% in the assay on NCI-H23 lung; 99.9% with NCI-H226 lung; 93.1% in the assay with NCI-H322M lung; 104% in the assay with HOP-62 NSCLC; 111% in the assay with NCI-H460 lung; 100% in the assay on HOP-92 NSCLC. Further, the growth with NCI-H522 lung was 93.9%; in the assay on A549/ATCC NSCLC it was 99.2%; with 786-0 renal it was 105%; with COLO 205 colon, 109%.
On to `C=CC[C@]1(O)CC[C@H]2[C@@H]3CCc4cc(O)ccc4[C@H]3CC[C@@]21C`, for which the growth was 112% with NCI-H23 lung; 98.9% with NCI-H226 lung; 97% with NCI-H322M lung; 104% in the assay with HOP-62 NSCLC; 97.8% in the assay with NCI-H460 lung; 115% in the assay on HOP-92 NSCLC. Also, the growth in the assay on NCI-H522 lung was 63.9%; with A549/ATCC NSCLC, 91.3%; in the assay with 786-0 renal, 95.8%; in the assay on COLO 205 colon it was 104%.
For `CC(COC(=O)c1ccccc1)N1CC2CCC(C1)O2` (stereo not given), the growth in the assay on NCI-H23 lung is 107%; in the assay with NCI-H226 lung, 98.2%; with NCI-H322M lung, 97.8%; in the assay with HOP-62 NSCLC, 95.1%; in the assay with NCI-H460 lung, 104%; in the assay with HOP-92 NSCLC, 91.1%. The growth with NCI-H522 lung is 104%; in the assay on A549/ATCC NSCLC, 100%; in the assay on 786-0 renal it was 99.8%; in the assay with COLO 205 colon it was 104%.
